Assay results reported in the supplement of paper PMC6555819.

Legend:
Test in all cases: PBM binding z-score (relative to random genomic background probes); higher = stronger binding; sequences stand for … in GC…GCGATTGACAGCGTAGAATGAAGG
[1] = test system: FXR:RXRa (NR concentration 270 nM, RXRa partner concentration 90 nM)
How it was run: (§1)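 Ligand-free nuclear receptor dimers were applied to custom Agilent 4×180K protein-binding microarrays whose double-stranded probes carried direct-repeat seeds, single-nucleotide variants, half-site ablations and random human genomic background sequences in 34-nt variable regions. Incubation lasted 1 h. Binding z-scores were computed against the random background probes from regression-normalized fluorescence.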

[2] = test system: LXRa:RXRa (NR concentration 270 nM, RXRa partner concentration 90 nM)
How it was run: as §1

[3] = test system: LXRa homodimer (NR concentration 270 nM)
How it was run: as §1

[4] = test system: LXRb:RXRa (NR concentration 270 nM, RXRa partner concentration 90 nM)
How it was run: as §1

[5] = test system: LXRb homodimer (NR concentration 270 nM)
How it was run: as §1

[6] = test system: PPARa:RXRa (NR concentration 270 nM, RXRa partner concentration 90 nM)
How it was run: as §1

[7] = test system: PPARg:RXRa (NR concentration 180 nM, RXRa partner concentration 90 nM)
How it was run: as §1

[8] = test system: PPARg:RXRa 270nM:90nM, anti-RXR (NR concentration 270 nM, RXRa partner concentration 90 nM)
How it was run: as §1

[9] = test system: PPARg:RXRa 30nM:10nM, anti-RXR (NR concentration 30 nM, RXRa partner concentration 10 nM)
How it was run: as §1

[10] = test system: PPARg:RXRa 90nM:30nM, anti-RXR (NR concentration 90 nM, RXRa partner concentration 30 nM)
How it was run: as §1

[11] = test system: PPARg:RXRa DBDmut IVT, anti-RXR (DBD mutation: RXRa K156A/R161A, NR concentration 270 nM, RXRa partner concentration 90 nM)
How it was run: as §1

[12] = test system: PPARg:RXRa IVT, anti-PPARg (NR concentration 270 nM, RXRa partner concentration 90 nM)
How it was run: as §1

[13] = test system: PPARg DBDmut:RXRa IVT, anti-PPARg (DBD mutation: PPARg1 K132A/R137A, NR concentration 270 nM, RXRa partner concentration 90 nM)
How it was run: as §1

[14] = test system: PPARg DBDmut IVT, anti-PPARg (DBD mutation: PPARg1 K132A/R137A, NR concentration 270 nM)
How it was run: as §1

[15] = test system: PPARg homodimer (NR concentration 180 nM)
How it was run: as §1

[16] = test system: PXR:RXRa (NR concentration 270 nM, RXRa partner concentration 90 nM)
How it was run: as §1

[17] = test system: PXR homodimer (NR concentration 270 nM)
How it was run: as §1

[18] = test system: RARa:RXR (NR concentration 270 nM, RXRa partner concentration 90 nM)
How it was run: as §1

[19] = test system: RARa homodimer (NR concentration 270 nM)
How it was run: as §1

[20] = test system: RARb:RXRa (NR concentration 270 nM, RXRa partner concentration 90 nM)
How it was run: as §1

Sequence	PBM binding z-score [1]	PBM binding z-score [2]	PBM binding z-score [3]	PBM binding z-score [4]	PBM binding z-score [5]	PBM binding z-score [6]	PBM binding z-score [7]	PBM binding z-score [8]	PBM binding z-score [9]	PBM binding z-score [10]	PBM binding z-score [11]	PBM binding z-score [12]	PBM binding z-score [13]	PBM binding z-score [14]	PBM binding z-score [15]	PBM binding z-score [16]	PBM binding z-score [17]	PBM binding z-score [18]	PBM binding z-score [19]	PBM binding z-score [20]
CCGACCGGGGCAGAAAGGTTACCATACCATCCGG	0.539	0.79	-0.149	0.91	-1.19	1.89	0.899	1.07	-0.267	0.343	-0.478	-0.0375	-0.85	-1.32	0.496	1.16	-0.029	1.83	-0.144	2.06
AGAACGAGGGCACGCTGAGTTGATGGCAGAGTAG	0.805	0.828	-0.81	0.0668	-1.05	2.22	2.22	1.63	0.228	1.27	4.26	3.81	0.605	-0.669	0.179	1.13	-0.226	0.999	-0.371	2.38
ACTTACGGATCAACGAGGTTATAGCACGCGTATA	0.716	0.914	0.686	1.25	0.594	1.47	0.98	0.564	0.453	0.486	0.402	0.468	0.823	0.952	0.607	1.41	0.695	1.5	1.25	0.645
TCGAGTAGGTTAGGGGCATACAGAATGGCGTCGA	0.679	0.555	-0.335	0.825	-0.198	1.39	1.04	1.65	1.4	1.6	1.98	1.38	0.000515	-1.13	0.459	0.501	0.171	0.678	-0.124	1.06
CCTAGCAGGCCAGGGGCACTCAAGCATTTCGCTT	-0.742	-0.659	-0.647	-0.578	-1.19	-0.331	-0.281	-0.0349	-0.949	-0.765	0.0628	-0.609	-1.68	-1.6	-1.02	-0.801	-0.66	-0.684	-1.15	0.377
CCTTACGGGACACTCCAGGTTATAGCATCGGAGT	0.0463	0.511	0.714	-0.359	-0.449	0.0174	0.619	-0.335	-0.0425	-0.27	0.616	0.708	-0.0587	-0.578	0.252	0.0254	0.23	0.561	-0.181	0.356
TCATATAGGTAAGTGCTAGGTGAAAGTCCGATCT	0.366	0.752	0.094	0.207	0.122	0.896	0.556	2.06	3.39	2.49	3.42	2.48	0.55	0.697	0.802	0.193	0.147	0.223	1.04	0.4
AATATAGGGTCATCGTAGGCCAGAGTACGCACAG	7.57	6.66	2.71	5	1.56	6.26	7.29	6.57	3.61	5.37	4.87	5.42	1.96	1.99	2.4	4.98	0.973	5.35	1.7	4.58
GCTCGGAGGACAAGGTCAGAGATTTGTCCGTAGA	1.22	1.62	-0.347	1.2	-0.658	2.13	0.719	1.53	-0.349	0.587	-0.252	0.673	-0.517	-0.427	0.0878	1.24	-0.24	1.77	-0.275	3.48
TCTTGTAGATCAAGCCGGTTAAGAAAGCCTGAGT	0.845	0.416	-0.282	0.245	-0.0874	0.538	-0.597	1.31	2.88	1.97	1.95	0.218	-0.157	-0.013	0.0807	0.392	0.0295	0.402	-0.0189	0.123
TCTTGTAGATCAGCAGGTTAAGAACGCTGGCCAA	-0.138	-0.0946	-0.388	0.178	-0.52	0.745	-0.296	1.38	2.39	1.59	1.41	0.294	-0.675	-0.754	-0.66	-0.00865	-0.543	0.211	-0.75	0.0804
CCTACTGGGCCATCAGGTCATTGACATCAACGTT	2.17	1.67	1.29	2.01	-0.379	2.7	3.12	3.54	1.46	2.55	4.78	5.02	0.0284	0.33	1.3	1.67	0.415	2.15	0.278	2.09
ATCGAAGGGTCGACGAGGTGAGTATACACCGTTT	1.51	0.812	-0.587	0.951	-0.33	2.44	1.3	0.831	0.448	0.6	-0.299	0.882	-0.145	0.665	0.411	1.11	-0.598	2.02	-0.471	2.3
CCGACTGGGGCATAAAGTTACCATAAGCCAGCCC	-0.335	-0.54	-0.298	-0.42	-1.15	0.0732	0.855	0.803	-0.215	0.313	2.19	1.79	-0.543	-1.06	-0.724	-0.621	-0.245	-0.613	-0.145	0.149
ATCTCTAGGTAAGACTCCGTTCAGTGAAGAACGC	0.49	0.425	0.698	0.0873	0.894	-0.00199	0.087	0.169	0.111	0.441	2.22	1.25	0.571	0.804	1.16	0.0673	0.0511	0.105	0.882	0.229
CCGGGTAGGTTATGGGGCATTCAGGCAACGGTGA	0.235	0.484	0.0736	0.904	-0.348	1.54	2.18	3.16	0.788	2.58	0.0778	1.73	-0.642	-0.773	0.724	0.144	0.122	0.51	0.0053	1.1
CCTACTGGGCCAGGAAAGGTCATTGATTCAGTGA	3.42	4.12	3.32	3.74	-0.202	4.18	1.95	3.03	0.929	2.15	2.65	3.05	-0.225	-1.01	2.36	4.78	0.786	4.87	0.0596	3.71
CCGACTGCGGCATAAGGTTACCATAAGCCAGCCC	0.434	1.84	-0.038	0.877	-0.74	0.702	0.575	0.243	-0.468	-0.29	-0.303	-0.677	-0.568	-0.753	0.108	0.121	-0.316	0.892	0.0382	0.791
TCGAGTAGGCTAGGGGCATTCAGAATGGCGTCGA	-0.172	-0.557	-0.903	-0.262	-1.16	0.162	-0.111	0.716	0.676	0.504	0.831	-0.362	-1.38	-1.61	-0.968	-0.194	-0.983	-0.131	-1	0.171
GCGACTGGGGCAACAGCAGGTTACCATAACTTAA	0.03	1.28	-0.408	0.734	-0.94	1.25	1.43	1.47	-0.0459	0.485	4.72	3.85	-0.661	-0.485	0.0811	0.146	-0.288	0.56	-0.561	1.02
AGAATGAGGTTATTAAGATCAGGGTATTGCGGTC	1.3	1.29	0.345	1.09	0.122	2.46	1.41	1.62	0.322	0.93	3.41	2.66	0.601	0.558	1.18	1.21	1.07	1.28	0.859	1.32
CAAACTAGGTCTAGGTCAAAGTCGGTTTGTGCCA	1.86	2.04	1.3	1.73	0.0723	3.34	2.95	3.82	1.2	3.03	4.21	4.82	0.191	0.991	1.41	1.7	0.0565	2.06	-0.42	2.67
TCATAGAGGTAAACAGGTGAAAGTCCGTAAGTTA	0.648	0.794	-0.178	0.62	-0.997	2.14	1.65	2.55	2.8	2.68	2.54	2.16	0.176	0.0732	0.143	0.625	-0.208	1.11	0.579	0.861
TCTTGTAGATCAAAGGATAAGAAAGCCGAAGCCT	0.762	0.274	-0.116	-0.287	-0.528	0.671	1.13	3.36	3.43	3.38	1.75	0.245	0.639	-0.158	0.25	-0.0029	-0.483	-0.193	0.315	-0.125
TCTGCTAGGTCAATGATGGTCAGCTAATCTGCTA	2.48	2.82	-0.0629	1.38	-0.0652	2.69	1.53	2.35	1.77	2.05	3.8	3.49	0.246	-0.13	0.244	1.02	-0.71	1.46	-0.32	3.72
TCAGACAGGTGAAGGCAACTCAGGTACGCAGTCG	0.773	0.656	-0.307	0.471	-0.243	0.995	0.701	1.77	3.36	2.58	2.4	0.632	-0.586	-0.648	0.236	0.249	-0.101	0.507	-0.314	0.923
AGAATGAGGTTATACGTAGATCAGTGAAGAAAGT	1.96	1.82	0.00702	1.51	0.326	2.96	1.92	2.13	0.914	1.38	3.57	2.11	1.37	1.44	0.559	1.15	0.463	1.56	0.81	1.39
CGAACTAGGTCATTGACAGGAGAGTGAATAGTAA	4.67	2.65	0.0352	1.64	-0.158	4.89	7.41	6.44	3.96	5.77	7.92	8.28	2.36	3.6	1.32	1.04	0.0101	1.99	0.473	3.65
